About 83,000 compounds went through this panel and 20% of them were active in at least one assay; those are over-represented in the sample as a whole.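 Assay: single dose, 48 h. Readout: percent growth (0 = no net growth; negative = cell death). Active: <10.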 A number with no mark means an inactive call. The source made the active and inactive calls.

Among the test systems are SR leukemia; RPMI-8226 leukemia; OVCAR-8 ovarian; OVCAR-5 ovarian; OVCAR-4 ovarian; SK-OV-3 ovarian; IGROV1 ovarian; OVCAR-3 ovarian; HS 578T breast; NCI/ADR-RES ovarian.
Common to all, as to experiment: NCI-60 one-dose screen, 48 h (100 = growth as untreated, 0 = no growth, -100 = all killed)
Details in all cases: 10 µM unless noted

Turning to `Cc1c[n+](Cc2ccc3ccccc3c2)cn1Cc1ccc2ccccc2c1`, the growth is -47.2% (active) in the assay with SR leukemia; -42.4% (active) in the assay on RPMI-8226 leukemia; 2.04% (active) in the assay on OVCAR-8 ovarian; 27.1% with OVCAR-5 ovarian; -7.39% (active) in the assay with OVCAR-4 ovarian; 35.3% with SK-OV-3 ovarian. Besides, the growth with IGROV1 ovarian was -16.3% (active); in the assay with OVCAR-3 ovarian it was -2.44% (active); in the assay on HS 578T breast it was 46.8%; in the assay with NCI/ADR-RES ovarian it was 101%.

For `C[PH+](c1nc2ccccc2nc1[PH+](C)C(C)(C)C)C(C)(C)C.C[PH+](c1nc2ccccc2nc1[PH+](C)C(C)(C)C)C(C)(C)C.[Au+].[Cl-]` (stereo not given), the growth was 6.59% (active) in the assay on SR leukemia; -18.1% (active) in the assay on RPMI-8226 leukemia; -100% (active) with OVCAR-5 ovarian; -100% (active) with OVCAR-4 ovarian; -100% (active) with SK-OV-3 ovarian; -87.9% (active) with IGROV1 ovarian. In addition, the growth in the assay on OVCAR-3 ovarian was -100% (active); with HS 578T breast it was -38.6% (active); in the assay with NCI/ADR-RES ovarian it was -79.5% (active).

Turning to `CN(C)c1ccc(C(=O)OCCCCCCl)cc1`, the growth with SR leukemia was 89.4%; in the assay on RPMI-8226 leukemia it was 106%; in the assay with OVCAR-5 ovarian it was 75.6%; with OVCAR-4 ovarian, 95.4%; in the assay with SK-OV-3 ovarian, 102%; in the assay on IGROV1 ovarian, 101%. Besides, the growth in the assay with OVCAR-3 ovarian is 95.4%; in the assay with HS 578T breast, 103%; in the assay with NCI/ADR-RES ovarian, 97.6%.

With `CN(C)c1ccc(-c2c(C#N)c(N)nn2C(=O)c2ccc(NC(=O)c3ccccn3)cc2)cc1`, the growth was 98.6% with SR leukemia; 95.5% in the assay on RPMI-8226 leukemia; 95.7% in the assay on OVCAR-5 ovarian; 105% with OVCAR-4 ovarian; 108% in the assay on SK-OV-3 ovarian; 79.1% in the assay with IGROV1 ovarian. For the same compound, the growth in the assay on OVCAR-3 ovarian is 102%; with HS 578T breast, 93.9%; with NCI/ADR-RES ovarian, 96.4%.

Take `NC(=O)c1c(NC(=O)c2ccc3ccccc3c2)sc2c1CCC(=O)C2`: the growth in the assay on SR leukemia was 8.41% (active); with RPMI-8226 leukemia, -12.1% (active); in the assay on OVCAR-5 ovarian, 74.7%; in the assay with OVCAR-4 ovarian, 5.13% (active); in the assay with SK-OV-3 ovarian, 104%; with IGROV1 ovarian, 42.7%. The growth is 23% with OVCAR-3 ovarian, 49.6% with HS 578T breast and 85.3% in the assay on NCI/ADR-RES ovarian.

`COc1ccc(CNc2c3ccccc3nc3ccccc23)cc1`: the growth is 6.96% (active) in the assay with SR leukemia; 15.8% in the assay with RPMI-8226 leukemia; 46.4% with OVCAR-5 ovarian; 40.3% in the assay with OVCAR-4 ovarian; 53.8% with SK-OV-3 ovarian; 27.2% in the assay on IGROV1 ovarian. Further, the growth is 48.1% in the assay on OVCAR-3 ovarian, 58% with HS 578T breast and 38.8% in the assay with NCI/ADR-RES ovarian.

Consider `O=C1C(Cl)=C(Nc2ccc(S(=O)(=O)N3CCOCC3)cc2)C(=O)c2ccccc21`, for which the growth in the assay with SR leukemia was -3.16% (active); with RPMI-8226 leukemia, 21.2%; in the assay with OVCAR-5 ovarian it was 38.1%; in the assay on OVCAR-4 ovarian, 86%; in the assay with SK-OV-3 ovarian, 81.3%; with IGROV1 ovarian it was 62.5%. Further, the growth was 72.8% in the assay on OVCAR-3 ovarian, 79.2% in the assay with HS 578T breast and 90% in the assay with NCI/ADR-RES ovarian.

As for `COc1cc(C2CC(c3ccc(Nc4nc(Nc5ccc(Cl)cc5)nc(Nc5ccc(Cl)cc5)n4)cc3)=NN2C(C)=O)cc(OC)c1OC` (stereo not given), the growth in the assay on SR leukemia is 72.7%; with RPMI-8226 leukemia, 32%; in the assay with OVCAR-5 ovarian, 92.8%; in the assay with OVCAR-4 ovarian, 97.3%; in the assay on SK-OV-3 ovarian, 126%; in the assay with IGROV1 ovarian, 85.7%. Moreover, the values for the growth with OVCAR-3 ovarian, in the assay on HS 578T breast and in the assay with NCI/ADR-RES ovarian were 105%, 122% and 92.7%, respectively.

Turning to `Cc1sc2nc(NCCc3c[nH]c4ccc(Cl)cc34)[nH]c(=O)c2c1C`, the growth was 15.7% in the assay with SR leukemia; 38.5% in the assay with OVCAR-8 ovarian; 62.5% with OVCAR-5 ovarian; 60% in the assay on OVCAR-4 ovarian; 60.6% in the assay on SK-OV-3 ovarian; 50.8% in the assay with IGROV1 ovarian. In addition, the results for the growth with OVCAR-3 ovarian, in the assay with HS 578T breast and in the assay on NCI/ADR-RES ovarian were 64.7%, 25.4% and 47.1%, respectively.

With `CN1C(=O)/C(=C\c2c(Cl)cccc2Cl)c2ccccc21`, the growth in the assay with SR leukemia is 34.3%; in the assay on OVCAR-8 ovarian it was 94.1%; in the assay with OVCAR-5 ovarian, 98.6%; with OVCAR-4 ovarian, 87.9%; with SK-OV-3 ovarian, 99.2%; in the assay on IGROV1 ovarian, 92.1%. Further, the figures for the growth in the assay with OVCAR-3 ovarian, in the assay on HS 578T breast and in the assay with NCI/ADR-RES ovarian were 95.4%, 81.7% and 80.1%, respectively.

Take `Cc1[nH]c(C(=O)Nc2ccc(C(=O)N3CCN(c4cc5c(cc4F)c(=O)c(C(=O)O)cn5C4CC4)CC3)cc2OC(C)C)c(Cl)c1Cl`: the growth in the assay with SR leukemia is 45.9%; in the assay with OVCAR-8 ovarian, 78.2%; in the assay with OVCAR-5 ovarian, 95.1%; in the assay on OVCAR-4 ovarian it was 94.5%; in the assay with SK-OV-3 ovarian, 110%; in the assay on IGROV1 ovarian it was 49.5%. In addition, the results for the growth in the assay with OVCAR-3 ovarian, in the assay on HS 578T breast and with NCI/ADR-RES ovarian were 85.8%, 87.2% and 78.4%, respectively.

(Values after PubChem BioAssay (NCI).)
